# Experimental data: PubChem BioAssay
# Values joined by “and” are separate entries in the source; they are usually repeats but may differ in a detail not shown here. Identical values can stand only once. Active and inactive are the calls of the source.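 Rule for the calls, unless noted: active = compounds killing one labelled cell type while sparing the other, by normalised counts and ratio limits, not self-fluorescent; inactive = the rest.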
# Experiments:
# [1] = P. berghei load reduction in hepatocytes – cell-based, HepG2, luciferase luminescence, HepG2 viability, primary screen (AID 624349; in the data active = parasite load remaining mostly below about 12%, no sharp cut-off; inactive = mostly above about 10%;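 note: 100% = mean of DMSO negative control wells on the same plate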); settings: P. berghei liver stage in HepG2, luciferase luminescence, concentration not given here; parasite load remaining: stronger effect = lower value; viability: measured here: HepG2 viability without parasites
# [2] = signal quenchers or enhancers, Cy5 substrate/SSB – biochemical, NIH Clinical Collection, E. coli SSB, artefact control for HCV NS3 helicase inhibitor project (AID 743268; call rule not given here); settings: Cy5-oligo bound E. coli SSB, fluorescence interference
# [3] = test system: Hepatitis C virus NS3 helicase; assay: blockers of NS3h binding to DNA – biochemical, fluorescence polarization, NIH Clinical Collection, primary screen (AID 743270; call rule not given here); settings: NS3 helicase binding to Cy5-dT15 DNA, stronger effect = higher value, concentration not given here
# [4] = target: Single-stranded DNA-binding protein (Escherichia coli (strain K12)) (UniProt P0AGE0); assay: SSB-ssDNA binding inhibitors – biochemical, fluorescence polarization, NIH Clinical Collection, counter-screen for HCV NS3 helicase inhibitor project (AID 743271; in the data active = inhibition above about 28%); settings: E. coli SSB-DNA binding, stronger effect = higher value, concentration not given here
# [5] = compounds distorting NS3 helicase fluorescence signal – biochemical, NIH Clinical Collection, artefact control for HCV NS3 helicase inhibitor project (AID 743272; call rule not given here;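 note: HCV NS3 helicase with a Cy5 labelled single stranded DNA probe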); settings: fluorescence interference counterscreen, HCV NS3 helicase assay; stronger effect = lower value
# [6] = test system: Neuropilin-2 / VEGF-C interaction (human); assay: small molecules blocking Neuropilin-2/VEGF-C interaction – biochemical, microplate binding format, z-score (AID 743281; call rule not given here); settings: microplate NRP2/VEGF-C binding assay; stronger effect = lower value
# [7] = modulation of C. elegans fzo-1 (AID 1259413; call rule not given here;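 note: fzo-1 mutant C. elegans worms in liquid wells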); settings: C. elegans fzo-1 modulator screen, mean read-out; stronger effect = higher value
# [8] = test system: Aerobactin synthetase IucA (Klebsiella pneumoniae); assay: inhibition of K. pneumoniae IucA enzyme – biochemical, Tocris library, absorbance (AID 1345561; call rule not given here;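 note: 100% = enzyme without compound and 0% = no enzyme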); settings: purified IucA enzyme assay, absorbance (OD) read-out; stronger effect = lower value;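 tested at 8 µM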
# [9] = viability loss with induced miR-34 in A549 – imaging, A549 dox-inducible miR-34, nuclei and caspase counts, primary screen (AID 1347080;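 active = compounds whose cell count with miR-34 switched on is under 0.7 times the count with it off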); settings: A549 miR-34 inducible, Hoechst nuclei count, 48 h
# [10] = galactose survival enhancers in mitochondrial complex I cybrids – cell-based, galactose medium, ATP luminescence, primary screen (AID 1645843;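 active = z-score of at least 1.8 in each of two replicates, scored against plate mean and spread of sample wells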;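 note: positive z means more ATP and so rescue of galactose-driven cybrid death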); settings: complex I mutant cybrid cells, 72 h, stronger effect = higher value
# [11] = compounds altering circadian rhythm period length – cell-based, LOPAC library, luminescence reporter (AID 2774; call rule not given here;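 note: values are relative to mean of DMSO wells on each plate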); settings: circadian reporter cells, at 7 µM, actives lie on both sides
# [12] = test system: Hepatitis C virus NS3 helicase; assay: blockers of NS3h binding to ssDNA – biochemical, fluorescence polarization, LOPAC1280 library, primary screen (AID 687035; in the data active = inhibition above about 37%); settings: Purified HCV NS3 helicase, Cy5-dT15 ssDNA binding fluorescence polarization; stronger effect = higher value; concentration not given here
# [13] = compounds altering Cy5-DNA-NS3h complex signal – biochemical, LOPAC1280, artefact control for HCV NS3 helicase inhibitor project (AID 687037; call rule not given here); settings: Cy5-DNA-NS3h complex fluorescence interference counterscreen
# [14] = blockers of cellular phospholipid synthesis – cell-based, LOPAC library, screen 4, primary screen (AID 1347384; call rule not given here); settings: animal cells, phospholipid biosynthesis inhibition screen; at 10 µM
# [15] = EMT-state selective cytotoxicity in co-culture – imaging, PC-3E GFP, TEM4-18 mCherry, primary screen (AID 1345086); settings: PC-3E GFP / TEM4-18 mCherry co-culture, imaging cell counts, at 1 µM; for red/green cell ratio (normalised): actives lie on both sides, counts scaled to control wells, 1 = unselective;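 for all read-outs here: cells exposed to compound for 72 h before imaging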;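 for red/green cell ratio (normalised): normalised mesenchymal count divided by normalised epithelial count so high means epithelial killing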
# [16] = stronger effect = lower value, cell number ratio, induced over uninduced
# [17] = measured here: relative caspase fold change +Dox/-Dox
# [18] = measured here: total cells with miR-34 induction, stronger effect = lower value
# [19] = measured here: total cells without miR-34 induction
# [20] = measured here: epithelial PC-3E GFP cell survival
# [21] = measured here: mesenchymal TEM4-18 mCherry cell survival
structure (smiles),measurement,setting,value
CS(=O)(=O)c1ccc(-c2cc(Br)sc2-c2ccc(F)cc2)cc1,parasite load remaining,[1],10.4% (inactive)
same,viability,[1],69.4%
same,fluorescence ratio,[2],0.96 (inactive)
same,inhibition,[3],5.02% (inactive)
same,inhibition,[4],4.33% (inactive)
same,fluorescence ratio,[5],0.95 (inactive)
same,z-score,[6],-0.424 (inactive)
same,mean signal,[7],233 (inactive)
same,remaining activity,[8],111% (inactive)
same,fold change,[9]; [16],0.877 (inactive) and 0.852 (inactive) and 0.867 (inactive)
same,fold change,[9]; [17],1.92 and 0.768 and 0.919
same,cell count,[9]; [18],8710 and 4800 and 6290
same,cell count,[9]; [19],9930 and 5630 and 7260
same,z-score,[10],-0.985 (inactive) and -0.57 (inactive)
C#C[C@]1(OC(C)=O)CC[C@H]2[C@@H]3CCC4=CC(=O)CC[C@@H]4[C@H]3CCC21C (stereo partly specified),mean signal,[7],228 (inactive)
CC(=O)S[C@@H]1CC2=CC(=O)CCC2(C)[C@H]2CCC3(C)[C@@H](CC[C@@]34CCC(=O)O4)[C@H]12 (stereo partly specified),mean signal,[7],260 (inactive)
CN1CCc2cc(Cl)c(O)cc2[C@@H](c2ccccc2)C1,period change,[11],0.17 h (inactive)
same,parasite load remaining,[1],38.6% (inactive)
same,viability,[1],72.6%
same,inhibition,[12],-1% (inactive)
same,fluorescence ratio (interference),[13],1 (inactive)
same,fluorescence ratio,[2],0.96 (inactive)
same,inhibition,[3],-5.46% (inactive)
same,inhibition,[4],-6.69% (inactive)
same,fluorescence ratio,[5],1.01 (inactive)
same,z-score,[6],-1.33 (inactive)
same,mean signal,[7],255 (inactive)
same,remaining activity,[8],107% (inactive)
same,fold change,[9]; [16],0.95 (inactive) and 0.955 (inactive)
same,fold change,[9]; [17],1.25 and 1.04
same,cell count,[9]; [18],9640 and 8960
same,cell count,[9]; [19],10100 and 9370
same,outcome,[14],inactive
same,z-score,[10],-0.095 (inactive) and 0.675 (inactive)
CC(CC(=O)N1CCOC1=O)N1C(=S)OC[C@@H]1c1ccccc1 (stereo partly specified),red/green cell ratio (normalised),[15],1.05 (inactive)
same,normalised cell number,[15]; [20],0.85
same,normalised cell number,[15]; [21],0.89
Oc1ccc(Oc2cnc3ccc(Cl)cc3n2)cc1,red/green cell ratio (normalised),[15],0.74 (inactive)
same,normalised cell number,[15]; [20],1.41
same,normalised cell number,[15]; [21],1.05
COC(=O)[C@]12Oc3c(c(O)cc4c3C3C=C[C@]5(C4)C(=C(O)c4c(O)cc(C)cc4[C@@H]5OC(C)=O)C3=O)C(O)=C1C(=O)C=C[C@@H]2O,red/green cell ratio (normalised),[15],0.99 (inactive)
same,normalised cell number,[15]; [20],0.87
same,normalised cell number,[15]; [21],0.86
COC(=O)CNC(=O)c1ccc([C@H](O)c2ccccc2)cn1,red/green cell ratio (normalised),[15],0.87 (inactive)
same,normalised cell number,[15]; [20],1
same,normalised cell number,[15]; [21],0.87
NC(=O)NCCCC(N)C(=O)O (stereo unspecified),red/green cell ratio (normalised),[15],1.05 (inactive)
same,normalised cell number,[15]; [20],1.03
same,normalised cell number,[15]; [21],1.08
CC(C)/C(O)=C1/C(=O)O[C@@H](c2ccoc2)[C@]2(C)C(O)[C@@H](O)[C@@]34OC5(C)OC67CC(C)(C(O)[C@]6(O)[C@@H](O)[C@]3(O5)C12)[C@H](CC(=O)O)C74C (stereo partly specified),red/green cell ratio (normalised),[15],1.06 (inactive)
same,normalised cell number,[15]; [20],1
same,normalised cell number,[15]; [21],1.06
CC1=C(/C=C/C(C)=C/C=C/C(C)=C/C=C/C=C(C)/C=C/C=C(C)/C=C/C2=C(C)C(=O)C(O)CC2(C)C)C(C)(C)CC(O)C1=O (stereo unspecified),red/green cell ratio (normalised),[15],1.11 (inactive)
same,normalised cell number,[15]; [20],0.97
same,normalised cell number,[15]; [21],1.08
CC(=O)OC1CC(C)OC(=O)CCC(O)CC1=O (stereo unspecified),red/green cell ratio (normalised),[15],0.98 (inactive)
same,normalised cell number,[15]; [20],0.98
same,normalised cell number,[15]; [21],0.96
CC(=O)O[C@H]1C[C@@]2(C)C(CCC3[C@@]4(C)C=CC(=O)[C@@H](C)C4[C@H](OC(C)=O)C(=O)[C@@]32C)/C1=C(/CCC=C(C)C)C(=O)O (stereo partly specified),red/green cell ratio (normalised),[15],0.99 (inactive)
same,normalised cell number,[15]; [20],0.92
same,normalised cell number,[15]; [21],0.91
CC(C)CCCC(C)C1CCC2C3CC(=O)[C@H]4C[C@@H](O)CC[C@]4(C)C3CC[C@]12C (stereo partly specified),red/green cell ratio (normalised),[15],1.01 (inactive)
same,normalised cell number,[15]; [20],1.04
same,normalised cell number,[15]; [21],1.05
CC1=CC2C(C(C)C)CCC(C)(O)C2CC1 (stereo unspecified),red/green cell ratio (normalised),[15],1.01 (inactive)
same,normalised cell number,[15]; [20],1.1
same,normalised cell number,[15]; [21],1.11
COc1cc(O)c2c(c1)[C@@H](O)[C@@]13CO[C@@H](O)[C@@]1(O3)C2=O,red/green cell ratio (normalised),[15],1.09 (inactive)
same,normalised cell number,[15]; [20],1.01
same,normalised cell number,[15]; [21],1.1
OC[C@H]1O[C@H](OCCCc2ccc(O)cc2)[C@H](O)[C@@H](O)[C@@H]1O,red/green cell ratio (normalised),[15],1.19 (inactive)
same,normalised cell number,[15]; [20],0.9
same,normalised cell number,[15]; [21],1.07
COc1cc(CC(=O)O)c(C(C)=O)c(O)c1OC,red/green cell ratio (normalised),[15],0.89 (inactive)
same,normalised cell number,[15]; [20],1.18
same,normalised cell number,[15]; [21],1.06
CN[C@H]1[C@@H](O[C@@H]2[C@@H](O[C@@H]3[C@@H](O)[C@H](O)[C@@H](N=C(N)N)[C@H](O)[C@H]3N=C(N)N)O[C@H](C)[C@@]2(O)CO)O[C@H](CO)[C@@H](O)[C@@H]1O,red/green cell ratio (normalised),[15],0.84 (inactive)
same,normalised cell number,[15]; [20],1.23
same,normalised cell number,[15]; [21],1.03
CCC[C@H]1Cc2cc3c(-c4c(O)cc(O)c5c(O)c6c(cc45)C[C@H](CCC)OC6=O)c(O)cc(O)c3c(O)c2C(=O)O1,red/green cell ratio (normalised),[15],0.9 (inactive)
same,normalised cell number,[15]; [20],0.85
same,normalised cell number,[15]; [21],0.77
CC1(C)C2CC(=O)[C@@]3(C)C4=CC(=O)O[C@@H](C(=O)O)[C@]4(C)CCC3[C@@]2(C)[C@@H](O)C[C@H]1O (stereo partly specified),red/green cell ratio (normalised),[15],0.95 (inactive)
same,normalised cell number,[15]; [20],1.05
same,normalised cell number,[15]; [21],0.99
CCCCCCCCCCCC[C@H](C(=O)O)[C@@H](C)C(=O)O,red/green cell ratio (normalised),[15],1.15 (inactive)
same,normalised cell number,[15]; [20],0.84
same,normalised cell number,[15]; [21],0.97
COC(=O)C[C@@H]1C2(C)C(=O)[C@@H](CC3C2CC[C@]2(C)C3CC(=O)O[C@H]2c2ccoc2)[C@H](OC(C)=O)C1(C)C (stereo partly specified),red/green cell ratio (normalised),[15],0.92 (inactive)
same,normalised cell number,[15]; [20],1.04
same,normalised cell number,[15]; [21],0.95
COc1cc2c(cc1OC)Cc1cc(OC)c(OC)cc1Cc1cc(OC)c(OC)cc1C2,red/green cell ratio (normalised),[15],1.03 (inactive)
same,normalised cell number,[15]; [20],1.01
same,normalised cell number,[15]; [21],1.04
CC(C)(c1ccc(O)cc1)c1ccc(O)cc1,red/green cell ratio (normalised),[15],0.93 (inactive)
same,normalised cell number,[15]; [20],1.17
same,normalised cell number,[15]; [21],1.09
CC(C)=CCCC(C)C1CC[C@@]2(C)C3=C(CC[C@]12C)C1(C)CC[C@H](O)C(C)(C)C1CC3 (stereo partly specified),red/green cell ratio (normalised),[15],1.05 (inactive)
same,normalised cell number,[15]; [20],1.09
same,normalised cell number,[15]; [21],1.14
COC(=O)c1cc(OC)cc(OC(=O)c2c(O)cc3cc(C)oc(=O)c3c2O)c1O,red/green cell ratio (normalised),[15],0.92 (inactive)
same,normalised cell number,[15]; [20],0.94
same,normalised cell number,[15]; [21],0.86
COC(=O)C1O[C@H](Sc2ccccc2)[C@@H](OC(=O)c2ccccc2)[C@@H](OC(=O)c2ccccc2)C1O (stereo partly specified),red/green cell ratio (normalised),[15],0.96 (inactive)
same,normalised cell number,[15]; [20],1.05
same,normalised cell number,[15]; [21],1
